From PubChem BioAssay (NCATS)
Several values for one entry are separate records, joined by “and”; a condition that tells them apart may be missing. Identical values can stand only once. Inconclusive results are not listed. Activity calls are given as the source filed them. Unless noted, the call rests on the fitted dose curve; in most records, active means well fitted curve in either direction with a large enough effect (not every such curve was filed as active); inconclusive means small, poorly fitted or top-dose-only effect, or another doubt; inactive means flat fitted curve, though single readings scatter.

What was measured:
[1] = Stat Signaling Pathway (AID 446); settings: ME-180 (cervical carcinoma) SIE beta-lactamase reporter, IL-6 stimulated, 5 h;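 further: ME-180 cervical cancer cells given 40 pM IL-6 alongside compound; SIE-controlled beta-lactamase reporter measured as 460/530 nm FRET emission ratio; on the % scale 0 is the no-effect control and ±100 the full control effect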
In short: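 FRET read-out (405 nm excitation, 460/530 nm emission) of a beta-lactamase reporter under a STAT-inducible element in ME-180 cervical carcinoma cells. Cells with compound receive 40 pM IL-6 for 5 h. Values are normalised to AC90 stimulation and AC90 JAK-inhibitor controls.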

[2] = biological target: Glucocorticoid receptor (Homo sapiens) (UniProt P04150); assay: GR-GFP Redistribution (AID 450;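 active means compounds whose dose series gives a full or clear partial fitted curve of increased nuclear translocation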; further: potency means the concentration at half of the fitted maximal effect); settings: U2OS GR-GFP nuclear translocation, laser cytometry, 2 h
Glucocorticoid receptor (Homo sapiens), sequence (P04150 whole entry, looked up, the tested form may be a part): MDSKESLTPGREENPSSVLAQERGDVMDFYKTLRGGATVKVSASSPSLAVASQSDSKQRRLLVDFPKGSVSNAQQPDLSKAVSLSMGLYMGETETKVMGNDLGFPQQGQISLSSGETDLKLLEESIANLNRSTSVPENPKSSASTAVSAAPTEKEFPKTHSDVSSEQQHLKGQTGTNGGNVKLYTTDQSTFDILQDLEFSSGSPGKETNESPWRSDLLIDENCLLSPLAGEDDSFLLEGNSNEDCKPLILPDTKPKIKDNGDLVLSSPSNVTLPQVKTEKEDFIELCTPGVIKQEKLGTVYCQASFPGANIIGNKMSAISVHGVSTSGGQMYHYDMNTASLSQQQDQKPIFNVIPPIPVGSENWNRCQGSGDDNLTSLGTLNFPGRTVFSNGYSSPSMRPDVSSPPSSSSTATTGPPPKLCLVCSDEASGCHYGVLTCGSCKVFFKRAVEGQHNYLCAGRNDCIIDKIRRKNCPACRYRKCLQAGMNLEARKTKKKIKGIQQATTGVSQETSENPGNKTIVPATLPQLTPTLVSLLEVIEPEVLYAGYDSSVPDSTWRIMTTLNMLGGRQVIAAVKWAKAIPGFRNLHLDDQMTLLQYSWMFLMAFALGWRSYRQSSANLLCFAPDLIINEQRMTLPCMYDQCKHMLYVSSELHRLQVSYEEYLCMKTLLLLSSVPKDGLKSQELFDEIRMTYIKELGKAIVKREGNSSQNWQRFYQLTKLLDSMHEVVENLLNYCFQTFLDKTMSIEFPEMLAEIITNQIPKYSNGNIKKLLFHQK

[3] = biological target: Glucocorticoid receptor (Homo sapiens) (UniProt P04150); assay: GR-EFC Redistribution (AID 451; calls by dose curve; further: potency means the concentration at half of the fitted maximal effect); settings: CHO-K1 GR-EFC translocation, beta-gal luminescence, 2 h
In short: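 CHO-K1 cells expressing nuclear EA and GR-ED fragments of b-gal; compounds titrated up to 46 uM final, 2 h at 37 C. GR nuclear translocation read as complemented b-gal luminescence after 1 h RT detection.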

[4] = biological target: Mitogen-activated protein kinase 10 (Mus musculus) (UniProt Q61831); assay: JNK3 AlphaScreen Assay (AID 530); settings: JNK3 lysate, c-Jun phosphorylation; series mostly up to 57.1 µM;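 further: kinase came from lysate of stimulated human HepG2 cells; signal reports phosphorylation of biotinylated GST-cJun 1-79 at Ser73 with 10 µM ATP; on the % scale 0 is the no-effect control and ±100 the full control effect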
In short: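 Activity was read by AlphaScreen after JNK3-containing HepG2 lysate (cytokine pre-activated) phosphorylated biotinylated GST-cJun with 10 uM ATP at room temperature. Phospho-Ser73 cJun antibody with Protein-A acceptor beads provided detection.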

[5] = Cell Viability - NIH 3T3 (AID 541; active means well fitted cell-killing curve with a large enough effect; further: potency means the concentration at half of the fitted maximal effect; nearly all actives have a fitted effect of over 25% in size); settings: NIH 3T3 cell viability, qHTS; activity change, negative = cytotoxicity: at 92.2 µM (top of the series)
In short: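 Intracellular ATP (CellTiter-Glo luminescence, 20 min at room temperature) measured after 40 hr compound exposure at 37 °C of 1000 NIH 3T3 mouse fibroblasts/well in complete medium; AC50 derived by Hill-equation modelling of qHTS concentration-response curves.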

[6] = Cell Viability - SH-SY5Y (AID 544; active means well fitted cell-killing curve with a large enough effect; further: potency means the concentration at half of the fitted maximal effect; nearly all actives have a fitted effect of over 55% in size); settings: SH-SY5Y neuroblastoma cell viability; series mostly up to 92.2 µM
In short: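 Cytotoxicity measured via ATP-dependent luciferase luminescence (CellTiter-Glo) following 40 h, 37 °C exposure of 1500 SH-SY5Y cells per well. Concentration-response data were fitted with the standard Hill equation to give AC50.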

[7] = Cell Viability - Renal Proximal Tubule (AID 545; active means well fitted cell-killing curve with a large enough effect; further: potency means the concentration at half of the fitted maximal effect; nearly all actives have a fitted effect of over 40% in size); settings: renal proximal tubule cells viability, primary cells of rat origin; series mostly up to 91.7 µM
In short: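 Rat renal proximal tubule primary cells, 1000/well, exposed to compounds for 40 hr at 37 °C in complete medium; cellular ATP read by CellTiter-Glo luminescence. AC50 from concentration-response fitted with standard Hill equation.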

CC1=C(CC(=O)O)c2cc(F)ccc2/C1=C\c1ccc(S(C)=O)cc1 (stereo unspecified)
inactive: activity, negative = inhibition ([1]; at 17.2 µM (top of the series)) 0.939% | activity, negative = inhibition ([1]; at 38 µM (top of the series)) 9.67% | Potency [2] > 46 µM and > 20.6 µM | Potency [3] > 46 µM and > 20.6 µM

CC(=O)OCC(=O)[C@@]1(O)CC[C@H]2[C@@H]3CCC4=CC(=O)CC[C@]4(C)[C@H]3C(=O)C[C@@]21C
inactive: activity, negative = inhibition ([1]; at 17.2 µM (top of the series)) 11.3%

CC(C)NC[C@H](O)c1ccc(O)c(O)c1
inactive: activity, negative = inhibition ([1]; at 17.2 µM (top of the series)) -5.65% and -7.18% | activity, negative = inhibition ([1]; at 38 µM (top of the series)) -27.8% and -1.34% and -7.26% | Potency [2] > 46 µM and > 20.6 µM | Potency [3] > 46 µM and > 20.6 µM | Potency [4]

CCC(=O)c1ccc(O)cc1
inactive: activity, negative = inhibition ([1]; at 17.2 µM (top of the series)) -0.905% | Potency [2] > 20.6 µM

OCCN1CCN(CCCN2c3ccccc3Sc3ccc(Cl)cc32)CC1
inactive: activity, negative = inhibition ([1]; at 17.2 µM (top of the series)) -2.44% and -12% | activity, negative = inhibition ([1]; at 38 µM (top of the series)) -28.9% | Potency [2] > 20.6 µM | Potency [3] > 46 µM and > 20.6 µM | Potency [4]

CC[C@H]1CN2CCc3cc(OC)c(OC)cc3[C@@H]2C[C@@H]1C[C@H]1NCCc2cc(OC)c(OC)cc21
active: activity, negative = inhibition ([1]; at 17.2 µM (top of the series)) -96.7%
inactive: Potency [2] > 20.6 µM

N=c1c[n+](N2CCOCC2)[n-]o1
inactive: activity, negative = inhibition ([1]; at 17.2 µM (top of the series)) 4.68% | activity, negative = inhibition ([1]; at 38 µM (top of the series)) -10.2% | Potency [2] > 46 µM and > 20.6 µM | Potency [3] > 46 µM | Potency [4]

Nc1cc(=O)[nH]c(N)n1
inactive: activity, negative = inhibition ([1]; at 38 µM (top of the series)) 1.02%

CC(=O)c1ccc2c(c1)N(CCCN(C)C)c1ccccc1S2
inactive: activity, negative = inhibition ([1]; at 17.2 µM (top of the series)) -0.766% | Potency [2] > 20.6 µM | Potency [3] > 20.6 µM | Potency [4]

CN(C)CCOC(C)(c1ccccc1)c1ccccn1 (stereo unspecified)
inactive: activity, negative = inhibition ([1]; at 17.2 µM (top of the series)) 5.21%

CCCCOc1cc(C(=O)OCCN(CC)CC)ccc1N
inactive: activity, negative = inhibition ([1]; at 17.2 µM (top of the series)) -0.0669% | Potency [2] > 20.6 µM | Potency [3] > 20.6 µM | Potency [4]

CC1(C)OC(=O)NC1=O
inactive: activity, negative = inhibition ([1]; at 17.2 µM (top of the series)) 1.25% | Potency [2] > 20.6 µM | Potency [3] > 20.6 µM | Potency [4]

OCC(O)CN1CCN(c2ccccc2)CC1 (stereo unspecified)
inactive: activity, negative = inhibition ([1]; at 17.2 µM (top of the series)) 10.1% | Potency [2] > 20.6 µM

CNC(=O)Oc1ccc2c(c1)[C@]1(C)CCN(C)[C@@H]1N2C
inactive: activity, negative = inhibition ([1]; at 17.2 µM (top of the series)) 4.34%

Cc1cccc(Nc2cc(Cl)nc(SCC(=O)O)n2)c1C
inactive: activity, negative = inhibition ([1]; at 7.69 µM (top of the series)) 0.678% | Potency [2] > 46 µM | Potency [3] > 46 µM and > 9.22 µM | activity change, negative = inhibition [4] 0.662% [at 11.4 µM]

CCCc1c(OCCCCc2nn[nH]n2)ccc(C(C)=O)c1O
inactive: activity, negative = inhibition ([1]; at 17.2 µM (top of the series)) -12.8% | Potency [2] > 20.6 µM

CN(C)CCCN1c2ccccc2Sc2ccc(Cl)cc21
inactive: activity, negative = inhibition ([1]; at 17.2 µM (top of the series)) -1.56% and 4.13% | activity, negative = inhibition ([1]; at 38 µM (top of the series)) -20.2% | Potency [2] > 20.6 µM | Potency [3] > 46 µM and > 20.6 µM | Potency [4]

NS(=O)(=O)c1cc2c(cc1Cl)NC(CSCc1ccccc1)=NS2(=O)=O
inactive: activity, negative = inhibition ([1]; at 17.2 µM (top of the series)) -11% and 0.218% | Potency [2] > 20.6 µM | Potency [3] > 20.6 µM | Potency [4]

Cc1cc2c(cc1S(N)(=O)=O)S(=O)(=O)CCC2
inactive: activity, negative = inhibition ([1]; at 17.2 µM (top of the series)) -10.1% | Potency [2] > 20.6 µM | Potency [3] > 20.6 µM | Potency [4]

CCN(CC)CCOC(=O)C1(C2CCCCC2)CCCCC1
inactive: activity, negative = inhibition ([1]; at 17.2 µM (top of the series)) 0.488% and 9.07% | activity, negative = inhibition ([1]; at 38 µM (top of the series)) -26% | Potency [4]

C[C@]12CC[C@@H]3c4ccc(O)cc4CC[C@H]3[C@@H]1CCC2=O
inactive: activity, negative = inhibition ([1]; at 17.2 µM (top of the series)) -23.3%

CC(COc1ccccc1)NC(C)C(O)c1ccc(O)cc1 (stereo unspecified)
inactive: activity, negative = inhibition ([1]; at 17.2 µM (top of the series)) 20.7% | Potency [2] > 20.6 µM

Cc1ncc([N+](=O)[O-])n1CC(O)CCl (stereo unspecified)
inactive: activity, negative = inhibition ([1]; at 17.2 µM (top of the series)) 0.729% | Potency [2] > 20.6 µM

Cc1c(Cl)cccc1Nc1ccccc1C(=O)O
inactive: activity, negative = inhibition ([1]; at 17.2 µM (top of the series)) -15.1% and -25.4% | Potency [2] > 20.6 µM | Potency [3] > 20.6 µM | Potency [4]

COC(=O)C1=C(C)NC(C)=C(C(=O)OC)C1c1ccccc1[N+](=O)[O-]
active: Potency [5] 2 µM | Potency [6] 25.1 µM | Potency [7] 31.6 µM
inactive: activity, negative = inhibition ([1]; at 17.2 µM (top of the series)) -12.5% and -20.9% | activity, negative = inhibition ([1]; at 38 µM (top of the series)) -13.9% | Potency [2] > 46 µM and > 20.6 µM | Potency [3] > 46 µM and > 20.6 µM | Potency [4]

CNCCCC1c2ccccc2C=Cc2ccccc21
inactive: activity, negative = inhibition ([1]; at 17.2 µM (top of the series)) -10.4% and -15.8% | activity, negative = inhibition ([1]; at 38 µM (top of the series)) -9.63% | Potency [2] > 46 µM and > 20.6 µM | Potency [3] > 46 µM and > 20.6 µM | Potency [4]

CC(CN1c2ccccc2Sc2ccccc21)N(C)C (stereo unspecified)
inactive: activity, negative = inhibition ([1]; at 17.2 µM (top of the series)) -1.09%

CCCCN(CCCC)CCCOC(=O)c1ccc(N)cc1
inactive: activity, negative = inhibition ([1]; at 17.2 µM (top of the series)) -8.33% and 3.52% | Potency [2] > 20.6 µM | Potency [3] > 20.6 µM | Potency [4]

COc1ccc(Cl)cc1C(=O)NCCc1ccc(S(=O)(=O)NC(=O)NC2CCCCC2)cc1
inactive: activity, negative = inhibition ([1]; at 17.2 µM (top of the series)) -3.96% and -3.07% | activity, negative = inhibition ([1]; at 38 µM (top of the series)) 4.48% | Potency [4]

CCN(CC)CCNC(=O)c1cc(Cl)c(N)cc1OC
inactive: activity, negative = inhibition ([1]; at 17.2 µM (top of the series)) 16.4% and -2.07% | activity, negative = inhibition ([1]; at 38 µM (top of the series)) -26.6% | Potency [4]
